The target in one assay is AATK. The experiment in a line: pooled miR-30 sensor sort-seq; sequence = guide strand. The settings on record: shRNA.
TTGCGTTCCAGGTCCTCGCAGA registered a sensor-assay potency score (higher = more potent) of -0.188.

TTCACCGTCAGGTCAGCCGTGA displayed a sensor-assay potency score (higher = more potent) of -0.0686.

In turn, TAGTCCTCTCTGTACTTGCAGT registered a sensor-assay potency score (higher = more potent) of -1.18.

The sequence TAGTTCTCGGTGTCATAGCCAC had a sensor-assay potency score (higher = more potent) of -0.895.

Regarding TAGCTCATCCTCGCCAGTCAGC, the sensor-assay potency score (higher = more potent) is -1.1.

The sequence TTCTGATCTCAGCGGAACCGGG showed a sensor-assay potency score (higher = more potent) of -1.21.

Regarding AACTGCATCACCTCGTACCAGC, the sensor-assay potency score (higher = more potent) is -1.29.

The sequence ATAGTCACCAATCTTCACCGTC registered a sensor-assay potency score (higher = more potent) of 0.047.

TCGGTAGGGATTCTTCTCGTTG displayed a sensor-assay potency score (higher = more potent) of -0.77.

The target of a further assay is ABCA10. The description is as above. The settings on record: shRNA.
On to TTAGACAGAAATACTTTCCTAT, for which the sensor-assay potency score (higher = more potent) was found to be 0.661.

TTCATTTATTCTATTGTCCAGA had a sensor-assay potency score (higher = more potent) of -0.279.

Take TTTATCATCAACATTTCCCAGC: the sensor-assay potency score (higher = more potent) is -0.195.

The sequence TATCACTAAATATAACTCCCAC gave a sensor-assay potency score (higher = more potent) of -0.516.

Take TTATTAACGATTAACAGGCTGG: the sensor-assay potency score (higher = more potent) was -0.301.

Regarding TATTCTTTTATAACATTTCTGA, the sensor-assay potency score (higher = more potent) stood at 0.0597.

For TTTATTTTAGCAAATACCCTGA, the sensor-assay potency score (higher = more potent) was -0.0638.

Sequence TTCTTCTTCGGGCTCTTCCGGA gave a sensor-assay potency score (higher = more potent) of -0.863.

Take TTATTTTTTCTCCACTTGCGAA: the sensor-assay potency score (higher = more potent) was -1.28.

Consider TTCTTTTATAACATTTCTGATT, for which the sensor-assay potency score (higher = more potent) was -1.16.

Turning to TTGAACATCTTCATCTTCTTCT, the sensor-assay potency score (higher = more potent) is 1.07.

For another assay, the target named is ABCB11. The description is as above. The conditions noted are these: shRNA.
Sequence TTAGCTTTTGCATAACTTGGGG gave a sensor-assay potency score (higher = more potent) of -0.00733.

Sequence TTCTTGTAACTCAACGTCGTAG had a sensor-assay potency score (higher = more potent) of -0.168.

TAGAGTGAAGTAAACACCTTTC gave a sensor-assay potency score (higher = more potent) of -0.144.

Sequence TTGACTATCATCCCGATCTGAG came in with a sensor-assay potency score (higher = more potent) of -0.211.

TTCTTCTCATCTTGTAACCTTG showed a sensor-assay potency score (higher = more potent) of -0.836.

As for TACAACTGCAGAGATCACCCTG, the sensor-assay potency score (higher = more potent) worked out at 0.317.

TAGACTTATGATCTACAACAGC: the sensor-assay potency score (higher = more potent) was -1.33.

On to TTGCACTCAGTACAACTGCAGA, for which the sensor-assay potency score (higher = more potent) was -1.15.

Consider TAGCTTTTGCATAACTTGGGGT, for which the sensor-assay potency score (higher = more potent) was found to be 0.0681.

TAACCATCTTCTGACATGCAGT registered a sensor-assay potency score (higher = more potent) of -1.16.

Consider TTTGCTGTCATGACCATCTATC, for which the sensor-assay potency score (higher = more potent) was -0.277.

The next assay concerns the target ABCD4. Described as above. The settings on record: shRNA.
TAGTAGACGAGGGTGAACGGGG gave a sensor-assay potency score (higher = more potent) of -0.612.

On to TCGATCTTCGCTGTCAGTCCTC, for which the sensor-assay potency score (higher = more potent) was -0.221.

TAGAAGAGTCGGGCAAAGGAGA returned a sensor-assay potency score (higher = more potent) of -1.06.

ATGAGCTGGGTGAAGCAGCTGA: the sensor-assay potency score (higher = more potent) is -0.109.

ATCGGCAGAACCTGAGTCGGGG returned a sensor-assay potency score (higher = more potent) of -0.759.

Consider TGCGATGACAACGTAACTCAGG, for which the sensor-assay potency score (higher = more potent) was -0.631.

For TAGTCAAAGGTGTTGATGCCGA, the sensor-assay potency score (higher = more potent) was -0.776.

ATACCAGTTCCAGTCCACCTGC registered a sensor-assay potency score (higher = more potent) of -0.984.

Sequence TCTCATCATCGGCAGAACCTGA came in with a sensor-assay potency score (higher = more potent) of -0.963.
Also: reference of the scale not given here.
